Among all 16,000 compounds or so, about 5,700 (36%) were called active. Roughly 24% stayed inconclusive and do not appear here. Some of the results follow. Values without a mark were called inactive. Calls come from the whole dose curve; as a rule, active = well fitted curve in the direction sought with a large enough effect; inconclusive = small, poorly fitted or top-dose-only effect, or effect the other way; inactive = no such curve, though single readings can be large or run the other way.
molecular target: Cytochrome P450 1A2 (Homo sapiens) (UniProt P05177); test: Cytochrome panel assay with activity outcomes; conditions: recombinant CYP, pro-luciferin dealkylation, luminescence, p450-cyp1a2; series mostly up to 57.1 µM; activity, negative = inhibition: at the top concentration
% is set by controls: 0 for no effect and ±100 for the full control effect.

Cytochrome P450 1A2 (Homo sapiens), sequence (P05177 whole entry, looked up): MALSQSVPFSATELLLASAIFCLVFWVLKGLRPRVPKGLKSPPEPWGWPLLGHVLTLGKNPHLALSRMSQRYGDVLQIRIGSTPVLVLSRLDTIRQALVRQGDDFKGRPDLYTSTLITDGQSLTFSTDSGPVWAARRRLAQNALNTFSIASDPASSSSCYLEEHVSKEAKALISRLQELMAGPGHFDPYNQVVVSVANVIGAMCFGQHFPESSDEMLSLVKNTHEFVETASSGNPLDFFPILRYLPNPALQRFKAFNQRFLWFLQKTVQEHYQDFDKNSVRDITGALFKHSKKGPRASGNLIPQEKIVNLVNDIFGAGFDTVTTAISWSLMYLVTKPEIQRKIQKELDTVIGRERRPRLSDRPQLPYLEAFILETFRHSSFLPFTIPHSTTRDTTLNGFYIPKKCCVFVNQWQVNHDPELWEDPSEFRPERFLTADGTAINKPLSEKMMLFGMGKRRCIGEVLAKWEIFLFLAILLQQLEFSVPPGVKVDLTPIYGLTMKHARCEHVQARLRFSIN

| Compound | activity, negative = inhibition | AC50 |
| --- | --- | --- |
| COc1ccc2[nH]c3c(c2c1)CN(C)CC3 | – | 12.6 µM (active) |
| CCN(CCO)C[C@H]1CCC[C@H]2CCCC[C@@H]21 | – | 5.01 µM (active) |
| O=C(N[C@@H](Cc1ccccc1)C(=O)CCl)OCc1ccccc1 | – | 3.16 µM (active) |
| Cc1ccc(CS(=O)(=O)CCC(=O)NCc2ccccn2)cc1 | -11% | – |
| CCn1c(SCc2cccc(C)c2)nnc1-c1ccc(C)cc1 | – | 17.8 µM (active) |
| O=C(O)c1cccc(CN2CCCCC2)c1 | -16.7% [at 11.4 µM] | – |
| O=S(=O)(/N=C(/Nc1ccccn1)c1ccccc1)c1ccc(Cl)cc1 | – | 14.1 µM (active) |
| COc1ccccc1-c1cncnc1NCc1ccccc1 | – | 12.6 µM (active) |
| COC(=O)CSc1nnc(C)n1-c1cccc(OC)c1 | -13.4% | – |
| O=C(NC(=S)Nc1cccc(Cl)c1N1CCCCC1)c1ccco1 | – | 12.6 µM (active) |
| c1cncc(CNc2ncn[nH]2)c1 | -7.88% [at 11.4 µM] | – |
| Cc1ccc(/S(C)=N/S(=O)(=O)c2ccc(C)cc2)cc1 (centres undefined) | -16.1% | – |
| Cc1cccc(NC(=O)Cn2c(=O)n3nc(CCn4nc(C)cc4C)nc3c3ccccc32)c1 | -14.4% | – |
| CC(C)CNC(=O)CCCc1c[nH]c2ccccc12 | – | 14.1 µM (active) |
| COc1ccccc1NS(=O)(=O)c1cccc(C(=O)OCC(=O)Nc2cc(C)on2)c1 | – | 14.1 µM (active) |
| N#CCCn1cc(/C=N/O)c(-c2ccc(Cl)cc2)n1 | – | 0.891 µM (active) |
| FC(F)(F)c1cnc(N2CCC(=NOCc3ccc(Cl)cc3)CC2)c(Cl)c1 | -7.97% | – |
| CC(C)NC(=O)N1CC2(CCN(S(=O)(=O)c3ccccc3)CC2)C1 | -9.07% | – |
| CC(C)(C)OC(=O)COc1cc(OCC(=O)OC(C)(C)C)c2c(=O)cc(-c3ccccc3)oc2c1 | -27.5% | – |
| FC(F)(F)c1ccccc1-n1ccnc1 | – | 0.251 µM (active) |
| CCCC[C@H]1C[C@@H]1[C@@H]1N(P(=O)(c2ccccc2)c2ccccc2)[C@](CO)(c2ccccc2)CC12CC2 | -20.5% | – |
| CCCCNC(=O)C(=O)NC(C)CCc1ccccc1 (centres undefined) | – | 15.8 µM (active) |
| CCNc1ncc2nc(-c3cccs3)c(=O)n(CCC#N)c2n1 | – | 3.16 µM (active) |
| CN(CC[C@@H](Oc1ccc(-c2ccccc2)cc1)c1ccc(F)cc1)CC(=O)O | -21% | – |

| Compound | activity, negative = inhibition | AC50 |
| --- | --- | --- |
| COC(=O)[C@@H]1O[C@@H](SCCN)[C@@H](O)[C@H](O)[C@H]1O | 10.2% [at 2.29 µM] | – |
| NC(N)=N/N=C(/c1ccccc1)c1ccc(O)cc1O | – | 3.16 µM (active) |
| COc1ccc(NC(=O)N2CCCC3(CCN(C(=O)c4ccco4)CC3)C2)cc1 | -10.2% | – |
| CC[C@]1(O)C[C@@H]2CN(CCc3c([nH]c4ccccc34)[C@](C(=O)OC)(c3cc4c(cc3OC)N(C)[C@H]3[C@](O)(C(=O)OC)[C@@H](C(=O)OC)[C@@]5(CC)C=CCN6CC[C@@]43[C@@H]65)C2)C1 | -17.5% | – |
| COc1ccc(-c2cc(C(F)F)nc(-n3nc(C)cc3C)n2)cc1 | – | 1.78 µM (active) |
| CCc1cc2c(NCc3ccco3)ncnc2s1 | – | 2.51 µM (active) |
| O=C(Nc1ccccc1Cl)c1ccccc1Cl | – | 1.78 µM (active) |
| O=C(c1cccs1)N1CCN(C(=O)C(c2ccccc2)c2ccccc2)CC1 | -5.01% | – |
| CC(CCc1ccccc1)NC(=O)C(=O)NCCO (centres undefined) | – | inactive |
| C=C[C@@]1(C)CC(=O)[C@@]2(O)[C@@]3(C)[C@H](O)CCC(C)(C)[C@@H]3[C@H](O)[C@H](OC(C)=O)[C@]2(C)O1 | – | inactive |
| O=C(COc1ccc(/C=N/NC(=O)c2ccccc2)cc1)Nc1ccc([N+](=O)[O-])cc1 | -1.47% | – |
| CCOc1ccc(/C(O)=C2/C(=O)C(=O)N(CCCn3ccnc3)C2c2cccs2)cc1Cl (centres undefined) | – | 15.8 µM (active) |
| O=C(O)/C(=C/c1c(C(=O)O)[nH]c2cc(Cl)cc(Cl)c12)c1ccccc1 | – | 12.6 µM (active) |
| Nc1ncnc2c1nc(Br)n2[C@@H]1O[C@H]2COP(=O)(O)O[C@@H]2[C@H]1O | -8.7% | – |
| CCN=C1NN=C(c2ccc(C)cc2)CS1 | – | 20 µM (active) |
| CC(=O)OC[C@@H]1O[C@@H](O/N=C2/C[C@@H](O)[C@@H](O)[C@@H]3[C@@H]4C(=O)N([C@@H](C)c5ccccc5)C(=O)[C@H]4CC[C@H]23)[C@H](OC(C)=O)[C@H](OC(C)=O)[C@@H]1OC(C)=O | 3.02% [at 11.4 µM] | – |
| COc1ccc(NC(=S)N(CCc2nc3cc(C)c(C)cc3[nH]2)Cc2cccnc2)cc1 | – | 15.8 µM (active) |
| Cc1c(Cl)cnc(NC(=O)COC(=O)CCS(=O)(=O)c2ccccc2)c1Cl | – | 11.2 µM (active) |
| O=C(O)/C=C\C(=O)N1Cc2cc3ccccc3nc2C1 | -16.3% [at 11.4 µM] | – |
| Fc1nc(N2CCCC2)c(F)c(Oc2ccccc2Oc2c(F)c(F)nc(N3CCCC3)c2F)c1F | -26.3% | – |
| O=C(CSc1ccc(Cl)cc1)Nc1ccc(N2CCN(C(=O)c3ccc(Cl)cc3)CC2)cc1 | -13.4% | – |
| CNc1ncnc2ccc(-c3ccccc3OC)cc12 | – | 2.51 µM (active) |
| CC(=O)NCCNc1ncnc2ccc(-c3ccc4c(c3)OCO4)cc12 | – | 0.501 µM (active) |
| COc1cc2c(cc1OC)C(C(=O)Nc1ccc3c(c1)OCCO3)C(c1cccnc1)N(C)C2=O (centres undefined) | -15.2% | – |

| Compound | activity, negative = inhibition | AC50 |
| --- | --- | --- |
| COc1cc(C(=O)NCCC(=O)NCc2ccc3c(c2)OCO3)cc(OC)c1OC | – | 20 µM (active) |
| O=c1c(-c2cccs2)nc2cncnc2n1Cc1ccc(F)cc1 | – | 2.51 µM (active) |
| COc1ccc(CNc2ccnc(-c3cccnc3)n2)c(OC)c1 | – | 0.316 µM (active) |
| CC(C)(C)NS(=O)(=O)c1ccc(NC(=O)C(Sc2ccccc2)c2ccccc2)cc1 (centres undefined) | 19.8% | – |
| O=C(Nc1ccc(C(=O)Nc2ccc(C(=O)Nc3ccc(S(=O)(=O)O)c4cc(S(=O)(=O)O)cc(S(=O)(=O)O)c34)cc2)cc1)Nc1ccc(C(=O)Nc2ccc(C(=O)Nc3ccc(S(=O)(=O)O)c4cc(S(=O)(=O)O)cc(S(=O)(=O)O)c34)cc2)cc1 | – | 31.6 µM (active) |
| OCCNc1ncnc2nc[nH]c12 | -5.82% [at 11.4 µM] | – |
| NC(=O)c1ccc(N2CCCCC2)c(N2C(=O)C3CC=CCC3C2=O)c1 (centres undefined) | 13.4% | – |
| O=C(c1ccncc1)N1CCC2(CCCN(Cc3ccncc3)C2)CC1 | – | 6.31 µM (active) |
| CCS(=O)(=O)N1CCC(C(=O)NCCCN2CCCC2)CC1 | 15% | – |
| CNc1ccnc(-c2ccccc2CN(C)C)n1 | – | 12.6 µM (active) |
| COc1ccccc1-c1ccc2ncnc(Nc3ccccc3)c2c1 | – | 2.51 µM (active) |
| CCOC(=O)Cn1c(CN(Cc2ccccc2)Cc2ccccc2)nc2c1c(=O)[nH]c(=O)n2C | -22.4% | – |
| Cc1cc(C)c(C#N)c(Oc2ccccc2)n1 | – | 3.16 µM (active) |
| COc1ccc(CNc2ccnc(-c3cccc(C#N)c3)n2)c(OC)c1 | – | 2.51 µM (active) |
| S=C1SCN(C2CCCCCCCCCCC2)CN1C1CCCCCCCCCCC1 | -14.7% [at 2.29 µM] | – |
| C=CCOc1cccc(/C=N/NC(=O)C(=O)NCc2ccco2)c1 | -7.74% | – |
| CN(Cc1ccco1)c1ncnc2ccc(-c3ccc4c(c3)OCO4)cc12 | – | 0.501 µM (active) |
| O[C@H](CNc1ccccn1)c1ccccc1 | -29.6% [at 11.4 µM] | – |
| N#C/C(=C/c1cccc(C(F)(F)F)c1)c1nc(CCN2C(=O)c3ccccc3C2=O)cs1 | – | 12.6 µM (active) |
| Cc1ccc(-c2ccc(CCC(=O)O)n2CC2CCCO2)cc1 (centres undefined) | -27.4% | – |
| Cc1csc(NC(=O)CNS(=O)(=O)c2cccs2)n1 | – | 12.6 µM (active) |
| CC(=O)Nc1ccc(Nc2ncnc3c2cnn3-c2ccccc2)cc1 | -19% | – |
| Cn1c(=O)c2c(nc(NCCNc3nc4c(c(=O)n(C)c(=O)n4C)n3C)n2C)n(C)c1=O | -0.53% [at 11.4 µM] | – |
| CCCC12CN3CC(CCC)(CN(C1)C3C(O)C(O)C(O)CO)C2=O (centres undefined) | 1.15% | – |

| Compound | activity, negative = inhibition | AC50 |
| --- | --- | --- |
| COc1ccc(Nc2ncc3c(n2)CC(c2ccc(C)cc2)CC3=O)cc1 (centres undefined) | – | 14.1 µM (active) |
| O=S(=O)(c1cnccc1N1CCN(/N=C/c2ccccc2)CC1)N1CCCCC1 | -18.1% | – |
| Cn1c(=O)c(-c2ccccc2)nc2cnc(N3CCOCC3)nc21 | – | 2 µM (active) |
| Cc1ccc(NC(=O)CCC(=O)NNS(=O)(=O)c2ccccc2)c(C)c1 | -29.8% | – |
| COC(=O)CN(c1ccc(OC)cc1)S(=O)(=O)c1c(C)noc1C | -12.5% | – |
| CCOC(=O)Cc1csc(NC(=O)CCCCCN2C(=O)c3ccccc3C2=O)n1 | – | 1.78 µM (active) |
| O=c1c(-c2cccs2)nc2cncnc2n1Cc1ccccc1 | – | 2.51 µM (active) |
| COc1ccccc1Nc1nc(-c2sc(NC(=O)c3ccc([N+](=O)[O-])cc3)nc2C)cs1 | -20.4% | – |
| CCCC1C(=O)N(c2ccccc2)C1c1ccccc1 (centres undefined) | – | 12.6 µM (active) |
| O=C1CC(N2CCN(C(c3ccccc3)c3ccccc3)CC2)C(=O)N1Cc1ccc(N2CCCC2=O)cc1 (centres undefined) | 0.781% | – |
| O=c1c(-c2ccc(Cl)cc2)nc2cnc(N3CCOCC3)nc2n1C[C@H]1CCCO1 | – | 2 µM (active) |
| Cc1noc(C)c1C(=O)N1CCC[C@@]2(CCN(c3ncccn3)C2)C1 | -11.1% | – |
| Oc1cccnc1CN1CCCCC1 | -14.4% [at 11.4 µM] | – |
| O=C(Nc1cccc(-c2nc3ccccc3s2)c1)c1ccc2c(c1)OCO2 | – | 2 µM (active) |
| Cc1ccc(S(=O)(=O)NCC2CCC(C(=O)O)CC2)cc1 (centres undefined) | 0.756% | – |
| c1ccc(C[n+]2cccc(-c3cc4ccccc4[nH]3)c2)cc1 | – | 1.26 µM (active) |
| CCc1ccc(N(C(=O)c2snc(C(N)=O)c2N)C(C(=O)NCCC(C)C)c2c[nH]c3ccccc23)cc1 (centres undefined) | -21.5% | – |
| O=C(CN(Cc1ccccc1Cl)C(=O)c1ccc(CN2CCOCC2)o1)NCC1CCCO1 (centres undefined) | 0.687% | – |
| O=C(Nc1cccc(F)c1)N1CC[C@@]2(CCCNC2)C1 | -12.5% | – |
| N[C@H](Cn1ccc(=O)n(Cc2ccccc2C(=O)O)c1=O)C(=O)O | -7.78% | – |
| O=C(c1ccco1)N1CCN(C(=O)C2(S(=O)(=O)c3ccc(Cl)cc3)CC2)CC1 | -22% | – |
| Cc1cc(C)c(S(C)(=O)=O)c(Oc2ccc(C(C)(C)C)cc2)n1 | – | 4.47 µM (active) |

Source: PubChem BioAssay AID1851 (National Center for Advancing Translational Sciences (NCATS), 2009)
